# Records with an inconclusive call do not appear. The source made the active and inactive calls. Calls come from the whole dose curve; as a rule, active = well fitted cell-killing curve with a large enough effect; inconclusive = small, poorly fitted or top-dose-only effect, or effect the other way; inactive = no such curve, though single readings can be large or run the other way.
# Test: Quantitative High-Throughput drug screen in 47 multiple myeloma cell lines against the NCATS MIPE library collection: MMM1_PLB cell viability assay (AID 1918976); note: nearly all actives have a fitted effect of over 35% in size
# Details: MMM1 myeloma cells viability, CellTiter-Glo, 48 h; series mostly up to 45.8 µM; viability (% of control): at the top concentration
# Excerpt: PI: Beverly A. Mock Ph.D.
# Laboratory of Cancer Biology and Genetics,
# Center for Cancer Research, National Cancer Institute,
# National Institute of Health, Bethesda, Maryland
# Drug resistance and disease progression are common in multiple myeloma (MM) patients, underscoring the need for new therapeutic combinations. […] We hypothesized that effective combinations would reduce MYC expression and enhance p16 activity. […] These preclinical data identify potentially useful drug combinations for evaluation in drug-resistant MM and reveal potential mechanisms of combined drug sensitivity.
# Described herein is the primary MIPE qHTS used to cherrypick compounds. Validated compounds were then further tested for potential synergistic activiy.
# [1] Peat TJ, Gaikwad SM, Dubois W, Gyabaah-Kessie N, Zhang S, Gorjifard S, Phyo Z, Andres M, Hughitt VK, Simpson RM, Miller MA, Girvin AT, Taylor A, Williams D, D'Antonio N, Zhang Y, Rajagopalan A, Flietner E, Wilson K, Zhang X, Shinn P, Klumpp-Thomas C, McKnight C, Itkin Z, Chen L, Kazandijian D, Zhang J, Michalowski AM, Simmons JK, Keats J, Thomas CJ, Mock BA. Drug combinations identified by high-throughput screening promote cell cycle transition and upregulate Smad pathways in myeloma. Cancer Lett. 2023 Aug 1;568:216284. doi: 10.1016/j.canlet.2023.216284. Epub 2023 Jun 24. PMID: 37356470; PMCID: PMC10408729.
# SEQUENCE No. (e.g., 1, 2, 3, etc.); […] (e.g., Cells, Incubation, Reagent, etc.); VALUE and DESCRIPTION.
# 1; Cells; 5 uL; white, solid bottom 1536-well Greiner assay plate.
# 2; Compounds; 23 nL; Kalypsis pin tool (Wako USA) equipped with a 1536-well pin head to transfer to the assay plates.
# 3; Incubation; 48 hours; 37C incubation.
# 4; Reagent;5uL; CellTiter Glo (Promega).
# 5; Detector; 425V; Luminescence; Viewlux PerkinElmer.
# NOTES (numbers refer to Sequence numbers above)
# 1. The cell-based screening methods employed in this study were like those previously published. Briefly, the corresponding myeloma cell lines were screened in 1,536-well plates with 500 cells, 5-uL per well for inhibition of cell viability (assessed by measuring ATP levels with CellTiterGlo).
# 2. NCATS MIPE 4.0 library of approved and investigational drugs were added using the Kalypsis pin tool. Wells treated with DMSO only for 100% viability and media only for 0% viability were used as controls.
# 3. The assay plates were covered and incubated for 48 hours in a 37C, 5% CO2 incubator with controlled humidity.
# 4. After 48 hours, CellTilter-GloTM luminescent substrate mix (Promega) reagent was added to the assay plate and plates we incubated for 5 min at room temperature.
# 5. Signal was measured as median relative luminescence units on a ViewLux (PerkinElmer) multiplate reader.
# [1] Heske CM, Davis MI, Baumgart JT, Wilson K, Gormally MV, Chen L, Zhang X, Ceribelli M, Duveau DY, Guha R, Ferrer M, Arnaldez FI, Ji J, Tran HL, Zhang Y, Mendoza A, Helman LJ, Thomas CJ. Matrix Screen Identifies Synergistic Combination of PARP Inhibitors and Nicotinamide Phosphoribosyltransferase (NAMPT) Inhibitors in Ewing Sarcoma. Clin Cancer Res. 2017 Dec 1;23(23):7301-7311. doi: 10.1158/1078-0432.CCR-17-1121. Epub 2017 Sep 12. PMID: 28899971; PMCID: PMC6636827.
# Potency is the fitted concentration of half-maximal effect.
Structure (SMILES),Potency,viability (% of control)
CCCc1nn(C)c2c(=O)[nH]c(-c3cc(S(=O)(=O)N4CCN(C)CC4)ccc3OCC)nc12,23.5 µM (active),
O=C(Nc1nc2ccccc2n1CCN1CCOCC1)c1cccc([N+](=O)[O-])c1,13.2 µM (active),
CCOc1cc(C(=O)Nc2ccc(Cl)c(-c3nc4ccccc4[nH]3)c2)cc(OCC)c1OCC,20.9 µM (active),
Cc1cc(SCc2sc(-c3ccc(C(F)(F)F)cc3)nc2C)ccc1OCC(=O)O,5.26 µM (active),
Oc1cccc(-c2nc(N3CCOCC3)c3oc4ncccc4c3n2)c1,0.0679 µM (active),
Cc1csc(NC(=O)c2sc3nc4c(c(C(F)(F)F)c3c2N)CCC4)n1,,101% (inactive)
O=C(Nc1cccnc1)N1CCC(Cc2cccc(Oc3ccc(C(F)(F)F)cn3)c2)CC1,10.5 µM (active),
N#CC[C@H](C1CCCC1)n1cc(-c2ncnc3[nH]ccc23)cn1,16.6 µM (active),
NC(=O)C1CCCc2c1[nH]c1ccc(Cl)cc21 (stereo not given),3.32 µM (active),
CC1(C)Cc2c(-c3ccccc3)c(-c3ccc(Cl)cc3)c(CC(=O)O)n2C1,20.9 µM (active),
NC[C@H](O)c1ccc(O)c(O)c1,23.5 µM (active),
CN(C)c1ccc(C2Nc3ccc4ccccc4c3C3=C2C(=O)CC(C)(C)C3)cc1Br (stereo not given),14.8 µM (active),
CCOC(=O)C1=C[C@]2(CC)CCCN3CCc4c(n1c1ccccc41)[C@@H]32,14.8 µM (active),
COc1ccc(-c2ccc3c(N4CCOC[C@H]4C)nc(N4CCOC[C@H]4C)nc3n2)cc1CO,0.0105 µM (active),
C#Cc1cccc(Nc2ncnc3cc(OCCOC)c(OCCOC)cc23)c1,0.59 µM (active),
CCCS(=O)(=O)Nc1ccc(F)c(C(=O)c2c[nH]c3ncc(-c4ccc(Cl)cc4)cc23)c1F,26.4 µM (active),
c1ccc(-c2nn3c(c2-c2ccnc4cc(OCCN5CCOCC5)ccc24)CCC3)nc1,26.4 µM (active),
CC(=O)NC(C)c1ccc(Oc2ccc(OC(C)C)cc2)cc1 (stereo not given),16.6 µM (active),
COc1nc(-c2ccc3c(c2)OCO3)n(-c2ccc(NC(=O)CSc3ccccc3)cc2)n1,7.43 µM (active),
CC(C)(Sc1ccc(CCN(CCCCC2CCCCC2)C(=O)NC2CCCCC2)cc1)C(=O)O,18.7 µM (active),

Structure (SMILES),Potency,viability (% of control)
O=c1ncn2nc(Sc3ccc(F)cc3F)ccc2c1-c1c(Cl)cccc1Cl,20.9 µM (active),
Cn1cc(-c2ccc3nnc(C(F)(F)c4ccc5ncccc5c4)n3n2)cn1,5.9 µM (active),
CCOC(=O)N1CCC(=C2c3ccc(Cl)cc3CCc3cccnc32)CC1,23.5 µM (active),
NCCCC(N)(C(=O)O)C(F)F (stereo not given),0.526 µM (active),
COc1ccc(C2=N[C@H](c3ccc(Cl)cc3)[C@H](c3ccc(Cl)cc3)N2C(=O)N2CCNC(=O)C2)c(OC(C)C)c1,4.69 µM (active),
CCc1ccc(CCOc2ccc(CC3SC(=O)NC3=O)cc2)nc1 (stereo not given),8.33 µM (active),
CC(C)NCC(O)COc1ccc(COCCOC(C)C)cc1 (stereo not given),7.43 µM (active),
CCc1cncnc1N1CCN(Cc2nc3ccc(C(F)(F)F)cc3[nH]2)CC1,16.6 µM (active),
O=C1CCC(N2C(=O)c3ccccc3C2=O)C(=O)N1 (stereo not given),2.96 µM (active),
Cc1cc2c(C(C)C)c(O)c(O)c(C=O)c2c(O)c1-c1c(C)cc2c(C(C)C)c(O)c(O)c(C=O)c2c1O,18.7 µM (active),
COc1cc2nccc(Oc3ccc(NC(=O)NC4CC4)c(Cl)c3)c2cc1C(N)=O,2.35 µM (active),
NNCCc1ccccc1,5.9 µM (active),
CC(C)(N)C(=O)N[C@H](COCc1ccccc1)C(=O)N1CCC2(CC1)CN(S(C)(=O)=O)c1ccccc12,23.5 µM (active),
CCC(=O)N[C@H]1CC[C@H](C(=O)N(C)c2ccc(-c3nc4ccccc4o3)cc2)C1,14.8 µM (active),
CC[C@H](Nc1ncnc2nc[nH]c12)c1nc2cccc(F)c2c(=O)n1-c1ccccc1,18.7 µM (active),
COc1cc(Oc2ccnc3cc(OC)c(OC)cc23)ccc1NC(=O)NC(C)c1nccs1 (stereo not given),16.6 µM (active),
Cc1c(CN2CCN(C(=O)C(C)C)CC2)sc2c(N3CCOCC3)nc(-c3cnc(N)nc3)nc12,0.0526 µM (active),
COc1ccc(-c2ccc3c(N4CCOCC4)nc(N4C[C@@H](C)O[C@@H](C)C4)nc3n2)cc1CO,0.105 µM (active),
Nc1ncnc2nc(-c3ccc(N4CCOCC4)nc3)cc(-c3cccc(Br)c3)c12,11.8 µM (active),
COc1cc(F)c(F)c(Nc2ccc(I)cc2F)c1NS(=O)(=O)C1(C[C@H](O)CO)CC1,2.64 µM (active),

# Reference: PubChem BioAssay (NCATS)
